PubChem BioAssay (NCI)
“And” between values parts separate entries of the source, which are not always exact repeats. Identical values can stand only once. About 83,000 compounds went through this panel and 20% of them were active in at least one assay; those are over-represented in the sample as a whole.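 Treatment: one concentration, 48 hours, 96-well format. Scoring: percent growth, with anything below 10 considered active.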 The source made the active and inactive calls.

What follows are molecules tested on COLO 205 colon (assay: NCI-60 one-dose screen, 48 h (100 = growth as untreated, 0 = no growth, -100 = all killed)). Details: 10 µM unless noted.
Protocol: Cells are grown in 96 well plates and exposed to the test compound for 48 hours. Compounds are tested at a single concentration, which is 10^-5 M for most compounds. The reported endpoint is percent growth (GI% or GIPRCNT), where numbers from 0 - 100% represent growth inhibition, and numbers from -100% - 0 represent cell death. For example, a value of 40 represents 60% growth inhibition. A value of 0 means no net growth occurred over the course of the experiment. A value of -40 indicates 40% of cells at the beginning of the experiment died by the end of the experiment. A value of -100 means all cells are dead at the end of the experiment.
NCI-60 Human Tumor Cell Lines Screen was performed using the standard one-dose NCI protocol, which is described in more detail at https://dtp.cancer.gov/discovery_development/nci-60/default.htm.
Compounds with GIPRCNT values below 10 were considered active. Activity score was based on GIPRCNT using the following formula: […]
Score is 0 for GIPRCNT values of 100 or above, 50 for GIPRCNT values of 0, and 100 for GIPRCNT values of -100.

SMILES	growth
CCCCC#Cc1c(/C=C(\CCCC)SCC)n(C)c(=O)[nH]c1=O	108% (inactive)
O=C(/C=C/C12c3ccccc3C(c3ccccc31)C1C(=O)NC(=O)C12)c1ccncc1 (stereo not given)	78.2% (inactive)
COc1cc(OC)cc(-c2ccc(-c3ccc(C(=N)N)cn3)s2)c1	49.4% (inactive)
O=C1OCC2=C1C(c1cccc([N+](=O)[O-])c1)c1cc3c(cc1N2CCO)CCC3 (stereo not given)	-27.1% (active)
COc1ccc(-c2nnc3n(C)c(=O)c4ccccc4n23)cc1O	16.6% (inactive)
Cc1ccc(Cl)cc1N1CCN(C(=O)[C@@H]2C[C@@H]2c2ccc(F)cc2)CC1	107% (inactive)
CCC(=C(c1ccc(OCCCN(C)C)cc1)c1ccc(OCCCN(C)C)cc1)c1ccc(Cl)cc1	-67.3% (active)
CCCCCCCC/C=C\CCCCCCCCOc1ccccc1CC(=O)NCC[N+]1(C)CCOCC1	17.3% (inactive)
C#CCOc1cccc(Nc2ncc3ncn(C4CCN(C(=O)CCl)C4)c3n2)c1 (stereo not given)	-84% [6.25 µM] (active)
COc1cc(-c2nc(SCCC(C)C)nc(Nc3ccc(F)cc3)c2C#N)cc(OC)c1OC	79.6% (inactive)
COc1cc(F)c(/C=C/c2cc(/C=C/c3cc(OC)c(OC)cc3F)n(-c3cc(F)cc(F)c3)n2)cc1OC	115% (inactive)
CCCCCCCCCCCCCCCC(=O)O[C@@H]1[C@@H](O)[C@@H](O)C([C@H](NC(=O)[C@@H]2C[C@@H](CCC)CN2C)[C@H](C)Cl)O[C@@H]1SC (stereo not given in full)	103% (inactive)
O=C(NCc1ccc(Cn2c(=O)sn(-c3ccc(Cl)cc3)c2=O)cc1)OCc1ccc2c(Cl)cc(Cl)c(O)c2n1	109% (inactive)
COc1cc(-c2nc3occn3c2-c2ccnc(NCCCNS(=O)(=O)c3ccc(O)cc3)n2)ccc1F	45% (inactive)
CCCCCCCCCCCCCCCCCCn1cc(COc2ccc(C=O)cc2)nn1	113% (inactive)
Cc1ccc(-c2nc([P+](c3ccccc3)(c3ccccc3)c3ccccc3)c(Nc3ccccc3)o2)cc1	-62.8% (active)
COc1ccc(Oc2nc(Nc3ccc(N4CCOCC4)cc3)ncc2NC(=O)c2cccc(C(F)(F)F)c2)cc1	84.8% (inactive)
O=C1C=CC(=O)N1c1ccc2ccccc2c1	-58.5% (active) and -42.5% (active)
Nc1[nH]nc(Nc2ccccc2)c1-c1nc2ccccc2s1	64.2% (inactive)
COc1cc(NC2CCCCC2O)c2nc(-c3ccc(Cl)cc3)ccc2c1 (stereo not given)	93.2% (inactive) and 110% (inactive)

SMILES	growth
COc1ccc(C/C(C)=C(/c2ccc(OCCN3CCCC3)cc2)c2ccc(OC(=O)NCc3ccccc3)cc2)cc1	77% (inactive)
COc1ccc(-c2ccc(-c3ccc(C(=N)N)cn3)o2)cc1Cl	-72.6% (active)
CN1C(=O)N(C)C2(c3ccccc3)N(CC(=O)Nc3ccccc3O)C(=O)NC12c1ccccc1 (stereo not given)	110% (inactive)
O=C(Nc1ccc2ncsc2c1)c1csc(Nc2ccc3[nH]ncc3c2)n1	31.2% (inactive)
O=C1/C(=C/c2cn(-c3ccccc3)nc2-c2ccccc2)SC(=S)N1c1ccc(Cl)cc1	111% (inactive)
C=CCOc1ccc(/C=C2\SC(=S)N(CCc3ccc(O)cc3)C2=O)cc1	114% (inactive)
Fc1ccc(NC(c2ccc(F)cc2)C2CCN(CCCCc3ccccc3)CC2)cc1 (stereo not given)	-56.5% (active)
CCCCSc1ccc2nc(-c3ccc(OCCCN=C(N)N)cc3)cn2c1	51.1% (inactive)
Cc1c(C(C)(C)O)cn2ncnc(Oc3ccc(NC(=O)Nc4ccc(Cl)c(C(F)(F)F)c4)cc3)c12	45.6% (inactive)
CCc1c2c(nc3ccc(OCc4ccc(B5OC(C)(C)C(C)(C)O5)cc4)cc13)-c1cc3c(c(=O)n1C2)COC(=O)[C@]3(O)CC	18.8% (inactive)
COc1cc(/C=C2\C(=O)N(CCCCn3c4ccccc4c(=O)c4ccccc43)c3ccccc32)cc(OC)c1O	107% (inactive)
COc1cc(CO)cc2cc3ccccc3nc12	107% (inactive)
[2H]C([2H])([2H])Oc1cccc(/C=C/C(=O)/C=C(/C=C/c2cccc(OC([2H])([2H])[2H])c2OC([2H])([2H])[2H])OB(F)F)c1OC([2H])([2H])[2H]	55.2% (inactive)
COc1cc2nc3cc([N+](=O)[O-])ccc3c(NCCNCC(C)(C)O)c2cc1OC	-70.1% (active)
CN(C)C1CCN(C(=O)c2ccc(NC(=O)Nc3ccc(-c4nc(N5CCOCC5)c5cccn5n4)cc3)cc2)CC1	-3.31% (active)
C=C1C(=O)O[C@H]2[C@H]1CC/C(COC(=O)NCc1ccc(Cn3c(=O)sn(CCCI)c3=O)cc1)=C\CC[C@@]1(C)O[C@@H]21	-45.8% (active)
Cc1ccc(NC(=O)c2sc3nc(C)c(C(=O)c4ccccc4)cc3c2N)cc1	98.5% (inactive)
CCN(CC)CCCN1C(=O)c2c(c(C)c3c(oc4cc(OC)ccc43)c2C)C1=O	86.1% (inactive)
N#C/C(=C\c1ccc(Br)cc1)n1nnc2c(F)cccc21	-15.9% (active)
CCOC(=O)C1=C(C)NC(=O)NC1c1c(Cl)n(-c2ccccc2)c2ccccc12 (stereo not given)	107% (inactive)
